# ChEMBL document CHEMBL1961873, “Compounds: GSK PKIS; Assays: Nanosyn kinase panel” (2012)
# Columns and labels:
# [1] = molecular target: Calcium/calmodulin-dependent protein kinase type II subunit alpha (Homo sapiens) (UniProt Q9UQM7); conditions: at 1 µM;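 also: reported value is a mean percent inhibition of CAMK2A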
# [2] = molecular target: Calcium/calmodulin-dependent protein kinase type II subunit delta (Homo sapiens) (UniProt Q13557); conditions: at 0.1 µM
# [3] = molecular target: Calcium/calmodulin-dependent protein kinase type II subunit delta (Homo sapiens) (UniProt Q13557); conditions: at 1 µM
# [4] = molecular target: T1, Calcium/calmodulin-dependent protein kinase type IV (Homo sapiens) (UniProt Q16566); conditions: at 0.1 µM
# T1 sequence (whole entry): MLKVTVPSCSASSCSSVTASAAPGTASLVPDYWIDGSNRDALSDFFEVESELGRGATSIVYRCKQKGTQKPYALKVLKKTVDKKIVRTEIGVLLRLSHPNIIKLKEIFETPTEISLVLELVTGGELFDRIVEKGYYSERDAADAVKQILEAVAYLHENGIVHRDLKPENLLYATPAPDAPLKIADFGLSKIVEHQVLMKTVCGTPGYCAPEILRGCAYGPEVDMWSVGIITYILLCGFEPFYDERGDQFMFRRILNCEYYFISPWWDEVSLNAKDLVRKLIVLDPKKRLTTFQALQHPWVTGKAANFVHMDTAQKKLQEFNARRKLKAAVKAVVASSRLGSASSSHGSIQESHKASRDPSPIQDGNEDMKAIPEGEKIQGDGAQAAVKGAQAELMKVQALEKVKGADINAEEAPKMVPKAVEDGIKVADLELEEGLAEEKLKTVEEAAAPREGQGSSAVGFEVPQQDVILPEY
# [5] = molecular target: T1, Calcium/calmodulin-dependent protein kinase type IV (Homo sapiens); conditions: at 1 µM
# [6] = molecular target: T2, Serine/threonine-protein kinase Chk1 (Homo sapiens) (UniProt O14757); conditions: at 0.1 µM
# T2 sequence (whole entry): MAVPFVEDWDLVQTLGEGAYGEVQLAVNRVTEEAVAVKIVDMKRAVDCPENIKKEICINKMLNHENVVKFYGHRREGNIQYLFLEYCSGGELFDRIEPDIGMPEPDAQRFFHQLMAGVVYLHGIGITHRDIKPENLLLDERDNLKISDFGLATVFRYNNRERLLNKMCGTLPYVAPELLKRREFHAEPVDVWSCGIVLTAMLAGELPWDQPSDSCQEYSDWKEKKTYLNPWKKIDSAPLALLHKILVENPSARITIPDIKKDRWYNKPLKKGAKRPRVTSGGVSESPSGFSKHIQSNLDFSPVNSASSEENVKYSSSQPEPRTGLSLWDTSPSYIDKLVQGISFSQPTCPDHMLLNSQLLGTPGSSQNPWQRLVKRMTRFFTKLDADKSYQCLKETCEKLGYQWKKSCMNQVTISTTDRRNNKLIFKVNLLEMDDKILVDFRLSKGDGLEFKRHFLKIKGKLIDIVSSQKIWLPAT
# [7] = molecular target: T2, Serine/threonine-protein kinase Chk1 (Homo sapiens); conditions: at 1 µM
# [8] = molecular target: Serine/threonine-protein kinase Chk2 (Homo sapiens) (UniProt O96017); conditions: at 0.1 µM
# [9] = molecular target: Serine/threonine-protein kinase Chk2 (Homo sapiens) (UniProt O96017); conditions: at 1 µM
# [10] = molecular target: Death-associated protein kinase 1 (Homo sapiens) (UniProt P53355); conditions: at 0.1 µM
# [11] = molecular target: Death-associated protein kinase 1 (Homo sapiens) (UniProt P53355); conditions: at 1 µM
# [12] = molecular target: T3, Serine/threonine-protein kinase DCLK2 (Homo sapiens) (UniProt Q8N568); conditions: at 0.1 µM
# T3 sequence (whole entry): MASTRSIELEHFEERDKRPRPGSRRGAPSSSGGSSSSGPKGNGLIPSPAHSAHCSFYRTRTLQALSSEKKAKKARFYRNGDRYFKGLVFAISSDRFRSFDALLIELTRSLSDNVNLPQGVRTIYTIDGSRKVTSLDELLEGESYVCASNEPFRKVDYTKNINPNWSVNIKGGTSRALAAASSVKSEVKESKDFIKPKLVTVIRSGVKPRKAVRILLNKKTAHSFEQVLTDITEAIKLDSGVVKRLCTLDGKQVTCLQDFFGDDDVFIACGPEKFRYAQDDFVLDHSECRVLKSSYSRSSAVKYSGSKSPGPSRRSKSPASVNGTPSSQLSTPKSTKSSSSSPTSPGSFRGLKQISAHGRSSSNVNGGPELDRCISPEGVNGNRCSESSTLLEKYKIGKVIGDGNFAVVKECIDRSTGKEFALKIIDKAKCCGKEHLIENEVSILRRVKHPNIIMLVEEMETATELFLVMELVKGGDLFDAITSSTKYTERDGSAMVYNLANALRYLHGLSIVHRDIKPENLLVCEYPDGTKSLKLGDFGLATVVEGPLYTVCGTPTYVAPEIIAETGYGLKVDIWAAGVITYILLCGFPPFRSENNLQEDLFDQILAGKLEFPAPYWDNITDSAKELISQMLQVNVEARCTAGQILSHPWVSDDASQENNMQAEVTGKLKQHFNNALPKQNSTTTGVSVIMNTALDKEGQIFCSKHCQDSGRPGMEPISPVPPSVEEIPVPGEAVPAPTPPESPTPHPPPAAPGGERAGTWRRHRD
# [13] = molecular target: T3, Serine/threonine-protein kinase DCLK2 (Homo sapiens); conditions: at 1 µM
# [14] = molecular target: MAP kinase-activated protein kinase 2 (Homo sapiens) (UniProt P49137); conditions: at 0.1 µM
# [15] = molecular target: MAP kinase-activated protein kinase 2 (Homo sapiens) (UniProt P49137); conditions: at 1 µM
# [16] = molecular target: MAP kinase-activated protein kinase 3 (Homo sapiens) (UniProt Q16644); conditions: at 0.1 µM
# [17] = molecular target: MAP kinase-activated protein kinase 3 (Homo sapiens) (UniProt Q16644); conditions: at 1 µM
# [18] = molecular target: Serine/threonine-protein kinase MARK1 (Homo sapiens) (UniProt Q9P0L2); conditions: at 0.1 µM
# [19] = molecular target: Serine/threonine-protein kinase MARK1 (Homo sapiens) (UniProt Q9P0L2); conditions: at 1 µM
# [20] = molecular target: MAP/microtubule affinity-regulating kinase 3 (Homo sapiens) (UniProt P27448); conditions: at 0.1 µM;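 also: mean percent inhibition of MARK3 kinase activity, measured within the GSK PKIS screening panel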
# Chain of MAP/microtubule affinity-regulating kinase 3 (Homo sapiens) (P27448 whole entry, looked up): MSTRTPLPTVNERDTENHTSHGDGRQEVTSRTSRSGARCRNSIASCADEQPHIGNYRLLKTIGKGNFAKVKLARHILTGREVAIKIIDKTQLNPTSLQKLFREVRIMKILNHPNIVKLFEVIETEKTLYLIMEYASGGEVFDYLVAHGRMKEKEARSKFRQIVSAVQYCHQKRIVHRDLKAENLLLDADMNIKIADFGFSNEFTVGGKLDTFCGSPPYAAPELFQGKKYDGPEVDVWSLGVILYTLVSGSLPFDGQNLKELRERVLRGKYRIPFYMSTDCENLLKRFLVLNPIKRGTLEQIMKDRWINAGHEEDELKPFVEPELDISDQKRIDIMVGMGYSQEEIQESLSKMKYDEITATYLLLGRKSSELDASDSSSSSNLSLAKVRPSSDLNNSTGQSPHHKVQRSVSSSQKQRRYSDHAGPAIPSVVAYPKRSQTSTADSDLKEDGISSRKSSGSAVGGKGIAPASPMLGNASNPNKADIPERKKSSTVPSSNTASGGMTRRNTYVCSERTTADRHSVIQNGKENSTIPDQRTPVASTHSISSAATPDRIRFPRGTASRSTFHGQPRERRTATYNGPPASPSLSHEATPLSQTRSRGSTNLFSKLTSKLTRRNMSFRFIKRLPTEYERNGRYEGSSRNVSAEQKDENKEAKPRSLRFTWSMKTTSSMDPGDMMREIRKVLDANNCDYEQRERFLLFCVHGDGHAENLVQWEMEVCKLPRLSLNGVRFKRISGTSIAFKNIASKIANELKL
# Chain of Serine/threonine-protein kinase Chk2 (Homo sapiens) (O96017 whole entry): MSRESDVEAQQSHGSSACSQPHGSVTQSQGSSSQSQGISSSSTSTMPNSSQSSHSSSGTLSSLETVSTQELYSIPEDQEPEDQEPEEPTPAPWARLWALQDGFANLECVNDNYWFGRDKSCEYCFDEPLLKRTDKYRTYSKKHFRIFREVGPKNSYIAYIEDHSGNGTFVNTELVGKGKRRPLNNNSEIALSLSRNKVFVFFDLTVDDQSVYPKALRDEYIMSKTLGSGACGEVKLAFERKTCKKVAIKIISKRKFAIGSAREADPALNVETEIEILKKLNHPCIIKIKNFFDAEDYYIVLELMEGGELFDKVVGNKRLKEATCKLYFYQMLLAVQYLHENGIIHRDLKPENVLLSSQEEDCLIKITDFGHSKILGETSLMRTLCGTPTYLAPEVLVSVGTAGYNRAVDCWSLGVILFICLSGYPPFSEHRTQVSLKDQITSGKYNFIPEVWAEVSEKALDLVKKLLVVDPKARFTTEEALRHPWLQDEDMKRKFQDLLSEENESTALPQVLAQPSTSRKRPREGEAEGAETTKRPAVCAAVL
# Chain of MAP kinase-activated protein kinase 3 (Homo sapiens) (Q16644 whole entry, looked up): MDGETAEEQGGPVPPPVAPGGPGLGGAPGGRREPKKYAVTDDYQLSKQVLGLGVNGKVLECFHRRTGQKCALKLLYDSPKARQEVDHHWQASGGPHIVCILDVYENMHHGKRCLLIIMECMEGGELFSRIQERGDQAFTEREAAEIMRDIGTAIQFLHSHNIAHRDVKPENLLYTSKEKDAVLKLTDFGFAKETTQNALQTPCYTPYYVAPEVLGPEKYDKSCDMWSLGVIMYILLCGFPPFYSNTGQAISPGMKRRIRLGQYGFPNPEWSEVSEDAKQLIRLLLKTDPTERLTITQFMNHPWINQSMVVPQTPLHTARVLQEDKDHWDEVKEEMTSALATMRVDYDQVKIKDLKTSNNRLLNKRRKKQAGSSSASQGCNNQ
# Chain of Calcium/calmodulin-dependent protein kinase type II subunit delta (Homo sapiens) (Q13557 whole entry): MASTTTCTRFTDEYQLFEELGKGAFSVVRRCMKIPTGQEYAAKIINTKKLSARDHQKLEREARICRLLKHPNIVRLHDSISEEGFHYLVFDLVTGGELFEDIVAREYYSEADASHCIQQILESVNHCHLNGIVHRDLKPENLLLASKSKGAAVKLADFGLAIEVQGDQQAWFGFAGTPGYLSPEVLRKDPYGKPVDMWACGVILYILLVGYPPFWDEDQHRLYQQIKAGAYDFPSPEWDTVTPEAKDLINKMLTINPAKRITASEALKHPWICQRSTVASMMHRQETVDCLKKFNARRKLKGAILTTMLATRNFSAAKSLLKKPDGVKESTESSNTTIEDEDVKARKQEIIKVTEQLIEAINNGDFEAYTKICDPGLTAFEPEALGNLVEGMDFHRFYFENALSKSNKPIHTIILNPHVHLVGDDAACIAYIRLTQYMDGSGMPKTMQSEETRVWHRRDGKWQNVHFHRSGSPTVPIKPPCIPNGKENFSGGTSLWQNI
# Chain of Death-associated protein kinase 1 (Homo sapiens) (P53355 whole entry, looked up): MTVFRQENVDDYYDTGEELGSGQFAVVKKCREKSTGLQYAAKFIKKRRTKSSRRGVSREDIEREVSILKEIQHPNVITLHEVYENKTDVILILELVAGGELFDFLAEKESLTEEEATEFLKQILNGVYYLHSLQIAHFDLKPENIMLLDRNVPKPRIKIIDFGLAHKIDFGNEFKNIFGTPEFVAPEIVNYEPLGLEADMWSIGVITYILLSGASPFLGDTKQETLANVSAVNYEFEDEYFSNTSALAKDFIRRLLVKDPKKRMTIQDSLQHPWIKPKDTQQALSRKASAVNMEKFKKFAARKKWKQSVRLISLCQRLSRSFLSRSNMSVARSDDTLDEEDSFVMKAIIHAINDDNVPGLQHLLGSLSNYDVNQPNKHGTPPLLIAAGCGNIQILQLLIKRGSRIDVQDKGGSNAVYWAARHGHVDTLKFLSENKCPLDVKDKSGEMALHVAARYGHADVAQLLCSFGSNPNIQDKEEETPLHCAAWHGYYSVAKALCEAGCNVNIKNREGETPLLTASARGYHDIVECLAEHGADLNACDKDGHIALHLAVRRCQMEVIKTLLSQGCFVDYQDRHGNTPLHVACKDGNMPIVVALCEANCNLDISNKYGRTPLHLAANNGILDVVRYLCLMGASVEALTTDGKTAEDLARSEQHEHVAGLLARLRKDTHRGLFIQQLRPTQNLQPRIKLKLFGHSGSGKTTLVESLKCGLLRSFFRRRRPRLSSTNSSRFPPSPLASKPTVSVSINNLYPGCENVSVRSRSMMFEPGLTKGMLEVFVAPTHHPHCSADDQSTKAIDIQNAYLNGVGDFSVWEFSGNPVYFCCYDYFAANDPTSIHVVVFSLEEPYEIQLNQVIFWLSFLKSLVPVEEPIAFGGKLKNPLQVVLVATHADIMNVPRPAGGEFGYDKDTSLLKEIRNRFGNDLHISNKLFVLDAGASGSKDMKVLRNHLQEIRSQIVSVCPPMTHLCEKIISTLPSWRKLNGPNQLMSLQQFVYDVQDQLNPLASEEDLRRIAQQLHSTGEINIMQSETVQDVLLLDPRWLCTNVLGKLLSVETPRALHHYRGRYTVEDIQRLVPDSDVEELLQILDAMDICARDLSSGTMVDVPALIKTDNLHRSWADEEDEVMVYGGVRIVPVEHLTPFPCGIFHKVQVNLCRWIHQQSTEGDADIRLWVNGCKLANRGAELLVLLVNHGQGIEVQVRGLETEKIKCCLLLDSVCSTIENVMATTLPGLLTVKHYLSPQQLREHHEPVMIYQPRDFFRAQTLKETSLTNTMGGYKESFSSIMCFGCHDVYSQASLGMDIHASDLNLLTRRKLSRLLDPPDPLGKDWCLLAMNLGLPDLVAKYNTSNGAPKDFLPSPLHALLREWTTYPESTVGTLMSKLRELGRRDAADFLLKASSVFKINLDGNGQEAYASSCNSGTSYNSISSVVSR
# Chain of Calcium/calmodulin-dependent protein kinase type II subunit alpha (Homo sapiens) (Q9UQM7 whole entry): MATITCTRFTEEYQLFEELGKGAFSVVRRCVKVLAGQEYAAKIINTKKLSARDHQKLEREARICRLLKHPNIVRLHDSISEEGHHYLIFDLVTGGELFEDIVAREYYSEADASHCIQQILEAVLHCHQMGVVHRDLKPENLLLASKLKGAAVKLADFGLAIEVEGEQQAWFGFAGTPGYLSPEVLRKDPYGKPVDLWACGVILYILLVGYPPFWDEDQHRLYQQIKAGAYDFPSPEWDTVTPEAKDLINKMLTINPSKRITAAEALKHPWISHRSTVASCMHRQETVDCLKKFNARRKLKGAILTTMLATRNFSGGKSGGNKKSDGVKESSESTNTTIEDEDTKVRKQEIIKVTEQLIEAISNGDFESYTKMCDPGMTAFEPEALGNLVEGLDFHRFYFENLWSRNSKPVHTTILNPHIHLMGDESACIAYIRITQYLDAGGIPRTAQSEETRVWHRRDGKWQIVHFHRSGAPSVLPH
# Chain of MAP kinase-activated protein kinase 2 (Homo sapiens) (P49137 whole entry, looked up): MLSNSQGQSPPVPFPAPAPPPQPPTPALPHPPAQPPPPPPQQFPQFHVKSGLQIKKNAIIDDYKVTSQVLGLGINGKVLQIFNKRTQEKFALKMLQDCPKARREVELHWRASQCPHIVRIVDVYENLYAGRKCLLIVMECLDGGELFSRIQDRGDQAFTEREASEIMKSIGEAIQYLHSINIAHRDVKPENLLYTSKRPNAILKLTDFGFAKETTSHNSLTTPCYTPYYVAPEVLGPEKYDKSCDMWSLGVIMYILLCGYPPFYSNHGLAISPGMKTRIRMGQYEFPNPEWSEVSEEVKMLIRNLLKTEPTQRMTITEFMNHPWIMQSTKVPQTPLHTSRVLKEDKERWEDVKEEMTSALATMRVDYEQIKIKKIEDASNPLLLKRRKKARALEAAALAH
Compound,inhibition [1] [%],inhibition [2] [%],inhibition [3] [%],inhibition [4] [%],inhibition [5] [%],inhibition [6] [%],inhibition [7] [%],inhibition [8] [%],inhibition [9] [%],inhibition [10] [%],inhibition [11] [%],inhibition [12] [%],inhibition [13] [%],inhibition [14] [%],inhibition [15] [%],inhibition [16] [%],inhibition [17] [%],inhibition [18] [%],inhibition [19] [%],inhibition [20] [%]
Nc1ncc(-c2cccc(S(N)(=O)=O)c2)c2scc(-c3ccc(F)c(Cl)c3)c12,0.53,3.74,2.95,1.75,1.03,5.24,2.44,3.46,7.7,5.41,3.2,0.41,0.61,1.76,1.12,6,15.7,3.57,5.62,-0.65
CCNC(=O)O[C@H]1CN[C@H](C#Cc2cc3ncnc(Nc4ccc(OCc5cccc(F)c5)c(Cl)c4)c3s2)C1,3.02,3.6,4.34,2.5,2.5,3.99,2.84,2.23,2.55,3.17,3.45,1.18,2.85,1.55,1.53,2.87,2.32,1.89,2.65,2.76
Cc1cccc(Nc2ncc(-c3ccccc3)o2)c1,7.1,4.42,6.85,1.87,4.2,4.59,6.26,3.02,6.44,5.26,3.39,-0.51,1.2,1.15,3.82,3.13,4.32,2.41,8.07,3.98
Nc1nc(-c2ccc(F)cc2)c(-c2ccc3ncccc3n2)s1,4.65,4.16,4.81,-0.44,-0.24,3.9,5.94,3.09,4.06,4.26,4.25,1.89,1.19,2.16,1.53,11.3,24.6,4.82,7.14,3.4
COc1ccc(-c2cc3c(N)ncnc3o2)cc1,-0.48,-0.8,-0.85,0.63,-1.72,0.13,2.78,-1.09,3.25,-1.84,-3.05,-1.82,0.37,-1.21,-0.76,-1.27,-1.91,0.03,2.81,-1.55
COc1cc(N2CCN(C(C)C)CC2)ccc1Nc1nc(Nc2ccc(F)cc2C(N)=O)c2cc[nH]c2n1,53.3,29,75.1,4.5,29.3,3.09,27.8,49.6,79.1,5.07,46,-0.62,8.47,0.94,5.03,3.04,7.11,7.7,47.7,12.3
CCCN(CCS(C)(=O)=O)Cc1ccc(-c2ccc3ncnc(Nc4ccc(OCc5cccc(F)c5)c(Cl)c4)c3c2)o1,0.76,1.58,1.84,1.01,2.17,7.57,6.58,5.44,6.1,8.24,8.65,0.95,0.44,3.34,3.18,7.91,7.63,0.08,0.29,-1.25
Cc1ccc(O)cc1Nc1ccnc2cc(-c3ccccn3)ccc12,5.11,4.51,6.51,-0.2,0.26,4.18,4.5,3.95,5.81,3.99,5.29,1.56,2.1,1.91,1.68,7.63,19.4,4.13,6.28,4.39
COc1cc(Nc2nccc(Nc3ccc4c(C)n[nH]c4c3)n2)cc(OC)c1OC,4.38,3.41,3.54,1.45,4.68,1.45,3.35,1.73,9.02,1.68,2.65,-0.29,2.5,0.91,0.86,1.05,1.36,2.59,8.82,3.33
CCCN1CCC(c2ccc(Nc3nc(Nc4cc(F)ccc4C(N)=O)c4cc[nH]c4n3)c(OC)c2)CC1,43.6,20.9,71,7.54,37.9,0.91,10.7,58.3,80.9,3.52,50,1.99,8.21,1.84,3.23,5.33,11.9,9.11,50.1,12.2
CC(=O)NCc1cccc(C#Cc2cncnc2Nc2ccc(OCc3cccc(F)c3)c(Cl)c2)c1,-0.5,0.37,1.1,1.04,2.01,-3.2,-4.26,-4.58,-3.41,-6.93,-8.59,1.43,6.49,-2.58,-3.05,-4.92,-5.42,1.88,2.89,1.71
COc1ccc2[nH]c3c4[nH]c5ccc(OC)cc5c4c4c(c3c2c1)C(=O)NC4=O,22.9,17.4,57.6,-5.78,-3.69,22.4,65.6,81.2,83.4,2,24.8,1.24,2.81,2.61,5.29,5.01,6.04,7.99,38.8,3.92
